The values below come from PubChem BioAssay.

Where “and” joins values, the source holds several entries; their conditions need not be identical. Equal values may be shown once. Calls of active or inactive are those of the source.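 Rule for the calls, unless noted: active = compounds whose cell count with miR-34 switched on is under 0.7 times the count with it off; inactive = the rest.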

Assay [1] can be described thus: P. berghei load reduction in hepatocytes – cell-based, HepG2, luciferase luminescence, HepG2 viability, primary screen (AID 624349; in the data active = parasite load remaining mostly below about 12%, no sharp cut-off; inactive = mostly above about 10%;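 note: 100% = mean of DMSO negative control wells on the same plate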). Conditions: P. berghei liver stage in HepG2, luciferase luminescence, concentration not given here; parasite load remaining: stronger effect = lower value; viability: measured here: HepG2 viability without parasites.
Assay [2] can be described thus: viability loss with induced miR-34 in A549 – imaging, A549 dox-inducible miR-34, nuclei and caspase counts, primary screen (AID 1347080). Conditions: A549 miR-34 inducible, Hoechst nuclei count, 48 h.
A short description of assay [3]: MELAS cybrid and Rieske KO viability enhancers – cell-based, MELAS cybrids, Rieske KO mouse fibroblasts, CellTiter-Glo, primary screen (AID 1508586;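 active = mean z-score across replicates of 1.96 or higher in either the MELAS or the Rieske mutant cell line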;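 note: z relative to plate mean and SD of compound and empty wells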). Conditions: low glucose. On the technique in general: Cellular ATP, detected with luciferase, serves as a proxy for viable cell number.
Assay [4] in a line: galactose survival enhancers in mitochondrial complex I cybrids – cell-based, galactose medium, ATP luminescence, primary screen (AID 1645843;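 active = z-score of at least 1.8 in each of two replicates, scored against plate mean and spread of sample wells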;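 note: positive z means more ATP and so rescue of galactose-driven cybrid death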). Conditions: complex I mutant cybrid cells, 72 h, stronger effect = higher value.
Assay [5] can be described thus: compounds altering viability of human ES cells (AID 493140; call rule not given here;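 note: cells exposed to compounds for four days before counting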). Conditions: human embryonic stem cell survival screen; stronger effect = higher value.
Setting [6] is: stronger effect = lower value, cell number ratio, induced over uninduced.
The mark [7] stands for this setting: measured here: relative caspase fold change +Dox/-Dox.
The mark [8] stands for this setting: measured here: total cells with miR-34 induction, stronger effect = lower value.
Where [9] appears, read: measured here: total cells without miR-34 induction.
Setting [10] is: MELAS cybrid survival, CellTiter-Glo 48 h, stronger effect = higher value.
Setting [11] is: Rieske KO mouse fibroblast survival, CellTiter-Glo 72 h.

On to `CCCCCCCCCCCCCCCC(=O)O[C@@H]1[C@@H](O)[C@@H](O)[C@@H](C(NC(=O)[C@@H]2C[C@@H](CCC)CN2C)C(C)Cl)O[C@@H]1SC` (stereo partly specified), for which, in assay [1], the parasite load remaining is 67.8% (inactive). The viability in assay [1] is 204%. For the same molecule, the figures for the fold change in assay [2] (setting [6]) and in assay [2] (setting [7]) were 0.867 (inactive) and 1.18, respectively. The values for the cell count in assay [2] (setting [8]) and in assay [2] (setting [9]) were 9340 and 10800, respectively. Further, the z-score was 0.27 (inactive) in assay [3] (setting [10]), -0.444 in assay [3] (setting [11]) and 0.11 (inactive) in assay [4].

As to `CC1=C(CC(=O)O)c2cc(F)ccc2/C1=C/c1ccc(S(C)=O)cc1` (stereo unspecified), in assay [5], the survival is 19.2 (inactive). Also, the parasite load remaining in assay [1] was 88.6% (inactive) and 52.4% (inactive). In addition, in assay [1], the viability was 91.8% and 138%. For the same molecule, the fold change in assay [2] (setting [6]) is 0.93 (inactive); in assay [2] (setting [7]) it was 1.38. The cell count in assay [2] (setting [8]) was found to be 9820; in assay [2] (setting [9]) it was 10600. The z-score was -0.379 (inactive) in assay [3] (setting [10]), -0.389 in assay [3] (setting [11]) and 0.615 (inactive) in assay [4].

Turning to `CNC(=C[N+](=O)[O-])NCCSCc1csc(CN(C)C)n1`, in assay [5], the survival was 4.67 (inactive). The fold change was 0.834 (inactive) and 1.04 (inactive) in assay [2] (setting [6]); 1.65 and 0.659 in assay [2] (setting [7]). The cell count in assay [2] (setting [8]) was 8750 and 8440; in assay [2] (setting [9]), 10500 and 8100. Besides, the z-score in assay [3] (setting [10]) was -0.241 (inactive); in assay [3] (setting [11]), -0.0279; in assay [4], 0.825 (inactive).

Consider `CCC(=O)OCC(=O)[C@@]1(OC(=O)CC)[C@@H](C)C[C@H]2[C@@H]3CCC4=CC(=O)C=C[C@]4(C)C3(F)[C@@H](O)C[C@@]21C` (stereo partly specified), for which the parasite load remaining in assay [1] is 19.5% (inactive). Also, the viability in assay [1] came to 67%. For the same molecule, the fold change is 0.837 (inactive) in assay [2] (setting [6]) and 1.41 in assay [2] (setting [7]). Further, the figures for the cell count in assay [2] (setting [8]) and in assay [2] (setting [9]) were 6650 and 7940, respectively. The z-score was 0.189 (inactive) in assay [3] (setting [10]), 1.36 in assay [3] (setting [11]) and 0.155 (inactive) in assay [4].

Consider `CC(=O)OC1C=C2C(Cl)=C[C@@H]3[C@H](CC[C@@]4(C)[C@H]3CC[C@]4(OC(C)=O)C(C)=O)[C@@]2(C)CC1` (stereo partly specified), for which the parasite load remaining in assay [1] is 9.03% (inactive). In assay [1], the viability stood at 64%. Also, the fold change in assay [2] (setting [6]) was 0.729 (inactive); in assay [2] (setting [7]), 1.61. Further, the cell count in assay [2] (setting [8]) is 7220; in assay [2] (setting [9]), 9910. Further, the z-score is 0.137 (inactive) in assay [3] (setting [10]), 1.01 in assay [3] (setting [11]) and 0.185 (inactive) in assay [4].

For the molecule `COC(=O)c1ccccc1O`, the parasite load remaining in assay [1] is 53.2% (inactive). Moreover, the viability in assay [1] is 98%. Moreover, the figures for the fold change in assay [2] (setting [6]) and in assay [2] (setting [7]) were 0.851 (inactive) and 1.32, respectively. For the same molecule, the cell count was 10100 in assay [2] (setting [8]) and 11800 in assay [2] (setting [9]). Further, the z-score in assay [3] (setting [10]) was -0.407 (inactive); in assay [3] (setting [11]) it was -0.367; in assay [4], 0.47 (inactive).

Consider `CNC1(C)[C@H]2CC[C@H](C2)C1(C)C` (stereo partly specified), for which the parasite load remaining in assay [1] was 95.3% (inactive). Moreover, the viability in assay [1] stood at 108%. The fold change in assay [2] (setting [6]) is 0.905 (inactive); in assay [2] (setting [7]), 1.29. In addition, the cell count in assay [2] (setting [8]) is 9940; in assay [2] (setting [9]), 11000. The z-score in assay [3] (setting [10]) was 0.54 (inactive); in assay [3] (setting [11]), -0.569; in assay [4], 0.66 (inactive).

On to `CC(C)C[C@H](NC(=O)[C@@H](COC(C)(C)C)NC(=O)[C@H](Cc1ccc(O)cc1)NC(=O)[C@H](CO)NC(=O)[C@H](Cc1c[nH]c2ccccc12)NC(=O)[C@H](Cc1cnc[nH]1)NC(=O)[C@@H]1CCC(=O)N1)C(=O)N[C@@H](CCCN=C(N)N)C(=O)N1CCC[C@H]1C(=O)NNC(N)=O`, for which the parasite load remaining in assay [1] was 53.9% (inactive). The viability in assay [1] was determined as 102%. In addition, the fold change in assay [2] (setting [6]) is 0.891 (inactive); in assay [2] (setting [7]), 1.53. Also, the cell count in assay [2] (setting [8]) turned out to be 10600; in assay [2] (setting [9]) it was 11900. Further, the results for the z-score in assay [3] (setting [10]), in assay [3] (setting [11]) and in assay [4] were -0.533 (inactive), -0.444 and 0.71 (inactive), respectively.

For `CO/N=C(\C(=O)N[C@@H]1C(=O)N2C(C(=O)[O-])=C(C[N+]3(C)CCCC3)CS[C@H]12)c1csc(N)n1`, the parasite load remaining in assay [1] was 37.1% (inactive). In addition, the viability in assay [1] was determined as 100%. The figures for the fold change in assay [2] (setting [6]) and in assay [2] (setting [7]) were 0.872 (inactive) and 1.15, respectively. The results for the cell count in assay [2] (setting [8]) and in assay [2] (setting [9]) were 9480 and 10900, respectively. The z-score in assay [3] (setting [10]) is -0.344 (inactive); in assay [3] (setting [11]), 0.0422; in assay [4], 0.485 (inactive).

A word on the viability: it is a read-out of living cells in per cent, often relative to untreated cells.
